Measured values: PubChem BioAssay (NCATS)
Records with an inconclusive call do not appear. Entries that show only a call come without a potency. The source made the active and inactive calls. Unless noted, calls come from the whole dose curve.

Tests used:
[1] = Confirmatory qHTS for VERO E6 Cytotoxicity Assay: Counterscreen for SARS-CoV-2 CPE Assay (AID 1508605); conditions: cell viability luminescence; series mostly up to 20 µM; note: nearly all actives have a fitted effect of over 60% in size
[2] = Confirmatory qHTS for activators (rescue) of SARS-CoV-2 Cytopathic Effect (CPE) (AID 1508606); conditions: Vero E6 SARS-CoV-2 CPE rescue, viability luminescence; series mostly up to 20 µM; note: nearly all actives have a fitted effect of over 70% in size; note: potency is the fitted concentration of half-maximal effect
[3] = Primary qHTS for Huh7 cytotoxicity: counterscreen for inhibitors of MERS-S pseudotyped particle cell entry (AID 1479147); conditions: cell viability read-out; series mostly up to 57.1 µM; note: potency is the fitted concentration of half-maximal effect
[4] = Primary qHTS for Vero E6 cytotoxicity: counterscreen for inhibitors of SARS-S pseudo-typed particle cell entry (AID 1479150); conditions: cell viability; series mostly up to 57.1 µM; note: potency is the fitted concentration of half-maximal effect
[5] = Primary qHTS for inhibitors of MERS-S pseudo-typed particle cell entry (AID 1479149); conditions: MERS-S pseudotyped particle entry, luciferase; series mostly up to 57.1 µM; note: nearly all actives have a fitted effect of over 60% in size; note: potency is the fitted concentration of half-maximal effect
[6] = biological target: Calcium and integrin-binding protein 1 (Homo sapiens) (UniProt Q99828); experiment: Confirmatory qHTS for Identification of Calcium Integrin Binding Protein 1 (CIB1) Competitor (AID 1508617; active = well fitted curve in the direction sought with a large enough effect; an effect the other way counts as inactive or inconclusive; note: nearly all actives have a fitted effect of over 65% in size); conditions: CIB1 binding competition assay, biochemical qHTS; series mostly up to 228 µM
Calcium and integrin-binding protein 1 (Homo sapiens), sequence (Q99828 whole entry, looked up): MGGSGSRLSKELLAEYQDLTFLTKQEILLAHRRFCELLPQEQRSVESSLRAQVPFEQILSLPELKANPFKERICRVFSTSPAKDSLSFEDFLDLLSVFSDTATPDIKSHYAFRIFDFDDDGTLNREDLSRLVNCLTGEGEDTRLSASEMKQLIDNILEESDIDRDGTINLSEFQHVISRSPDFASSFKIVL
How it was run: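 Fluorescence polarization competition: CIB1-GST (1 uM final) in 5 mM HEPES pH 7.4, 125 mM NaCl, 5 mM CaCl2, 0.01% Tween20 preincubated 15 min RT with compound (up to 114 uM), then FITC-alphaIIb peptide (100 nM) added, 15 min RT.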

[7] = Primary qHTS for inhibitors of La Crosse Virus (LACV) - induced cell death in SH-SY5Y cells (AID 1508616; active = well fitted curve in the direction sought with a large enough effect; an effect the other way counts as inactive or inconclusive;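 note: top concentration of the series differs between compounds; higher means more rescue of cells from virus-induced death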); conditions: SH-SY5Y LACV cytopathicity rescue, ATP luminescence, 6 d; series mostly up to 9.63 µM
How it was run: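 SH-SY5Y, 6000 cells/well; cpd via pin tool in DMSO; LACV 0.01 MOI; 6 d 37C 5% CO2; ATPLite, 5 min RT; luminescence normalized to ±virus DMSO controls.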

[8] = biological target: Calcium and integrin-binding protein 1 (Homo sapiens) (UniProt Q99828); experiment: Primary qHTS for Identification of Calcium Integrin Binding Protein 1 (CIB1) Competitor (AID 1508620; active = well fitted curve in the direction sought with a large enough effect; an effect the other way counts as inactive or inconclusive;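 note: GST tagged CIB1 binding a fluorescein labelled alphaIIb integrin peptide tracer; top concentration of the series differs between compounds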); conditions: CIB1-GST / FITC-alphaIIb peptide fluorescence polarization; series mostly up to 57.7 µM
How it was run: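 Fluorescence polarization competition: CIB1-GST (1 uM final) preincubated with compound 15 min at room temperature, then FITC-labeled alphaIIb peptide (100 nM final) added for another 15 min. Polarization read at Ex 480/Em 540.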

## COc1cccc2c1CCCC2CCCN1CCN(C2CCCCC2)CC1 (stereo not given)
[1]
  Potency: inactive
[2]
  Potency: 11.2 µM (active)

## CN(C)c1ccc(C2Nc3ccc4ccccc4c3C3=C2C(=O)CC(C)(C)C3)cc1Br (stereo not given)
[1]
  Potency: inactive
[2]
  Potency: inactive

## Oc1c(I)cc(I)c2cccnc12
[3]
  Potency: inactive
[4]
  Potency: inactive

## CC(C)(C)C(O)/C=C/c1ccc2c(c1)OCO2 (stereo not given)
[3]
  Potency: inactive
[5]
  Potency: inactive
[4]
  Potency: inactive

## Cc1cc(C(=O)NNCc2ccccc2)no1
[3]
  Potency: inactive
[5]
  Potency: inactive
[4]
  Potency: inactive

## CC(=O)[O][Hg][c]1ccccc1
[3]
  Potency: 3.98 µM (active)
[5]
  Potency: 2.24 µM (active)
[4]
  Potency: 10 µM (active)
[6]
  Potency: inactive

## CCCCCCCc1ccc(CCc2cccc(O)c2C(=O)O)cc1
[1]
  Potency: inactive

## NCc1cc(=O)[nH]o1
[7]
  outcome: inactive

## Cc1nnc(C(C)C)n1C1CC2CCC(C1)N2CC[C@H](NC(=O)C1CCC(F)(F)CC1)c1ccccc1 (stereo not given in full)
[3]
  Potency: inactive
[5]
  Potency: inactive
[4]
  Potency: inactive

## COc1cc2nccc(Oc3ccc(NC(=O)C4(C(=O)Nc5ccc(F)cc5)CC4)cc3)c2cc1OC
[3]
  Potency: inactive
[4]
  Potency: inactive

## C[C@@H](N)C(=O)O
[3]
  Potency: inactive
[5]
  Potency: inactive
[4]
  Potency: inactive

## CC(C)CCCC(C)CCCC(C)CCCCC(C)CCCC(C)CCCC(C)C (stereo not given)
[3]
  Potency: inactive
[5]
  Potency: inactive
[4]
  Potency: inactive

## CC(C)[C@H]1C(=O)N[C@H](CO)Cc2c[nH]c3cccc(c23)N1C
[1]
  Potency: inactive
[2]
  Potency: 1.39 µM (active)
[8]
  outcome: inactive

## c1ccc(C2(c3ccccc3)CC2C2=NCCN2)cc1 (stereo not given)
[3]
  Potency: inactive
[5]
  Potency: inactive
[4]
  Potency: inactive
[7]
  outcome: inactive

## NC(CP(=O)(O)O)C(=O)O (stereo not given)
[7]
  outcome: inactive

## N#CC[C@H](C1CCCC1)n1cc(-c2ncnc3[nH]ccc23)cn1
[3]
  Potency: inactive
[5]
  Potency: inactive
[4]
  Potency: inactive
